Test results taken from publication PMC7862700, “An all-to-all approach to the identification of sequence-specific readers for epigenetic DNA modifications on cytosine”.

Experiments:
Assay in all cases: DAPPL (digital affinity profiling via proximity ligation, sequencing); 10 mM Tris-HCl pH 7.5, 50 mM NaCl, 1 mM DTT, 4% glycerol, room temperature, 30 min; GST-TFs on glutathione beads, 16-mer random dsDNA library, 0.1% formaldehyde crosslink after washing; high values mean tight binding
Conditions in all cases: protein: recombinant; tags: N-terminal GST; dsDNA, one strand shown
FLI1 = target: T1, FLI1 (Homo sapiens, UniProt Q01543 1-452)
T1 sequence: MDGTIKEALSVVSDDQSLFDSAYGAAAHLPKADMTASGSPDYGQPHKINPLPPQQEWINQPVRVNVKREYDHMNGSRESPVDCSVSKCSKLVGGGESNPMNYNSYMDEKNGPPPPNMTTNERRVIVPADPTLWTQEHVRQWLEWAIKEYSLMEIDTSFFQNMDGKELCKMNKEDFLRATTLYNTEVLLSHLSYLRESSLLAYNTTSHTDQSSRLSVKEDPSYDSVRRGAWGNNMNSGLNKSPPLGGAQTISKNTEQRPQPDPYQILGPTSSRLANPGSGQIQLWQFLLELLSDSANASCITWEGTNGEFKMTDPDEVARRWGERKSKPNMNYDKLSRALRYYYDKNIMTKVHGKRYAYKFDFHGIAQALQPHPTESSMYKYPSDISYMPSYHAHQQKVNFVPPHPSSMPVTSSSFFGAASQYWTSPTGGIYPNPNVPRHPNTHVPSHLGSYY
In short: (§1)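 Human transcription factors were made in yeast as GST fusions, captured on glutathione beads and barcoded with DNA. With a tag-only sample included, the pool was incubated with 200 nmole of a random double-stranded 16-mer DNA library in Tris/NaCl/DTT/glycerol buffer at room temperature for 30 min, then crosslinked with 0.1% formaldehyde after washing, ligated by proximity, amplified and sequenced. For binding signal, each hexamer's read frequency for a factor is divided by its frequency for the tag-only sample.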

ELK1 = target: T2, ELK1 (Homo sapiens, UniProt P19419 1-428)
T2 sequence: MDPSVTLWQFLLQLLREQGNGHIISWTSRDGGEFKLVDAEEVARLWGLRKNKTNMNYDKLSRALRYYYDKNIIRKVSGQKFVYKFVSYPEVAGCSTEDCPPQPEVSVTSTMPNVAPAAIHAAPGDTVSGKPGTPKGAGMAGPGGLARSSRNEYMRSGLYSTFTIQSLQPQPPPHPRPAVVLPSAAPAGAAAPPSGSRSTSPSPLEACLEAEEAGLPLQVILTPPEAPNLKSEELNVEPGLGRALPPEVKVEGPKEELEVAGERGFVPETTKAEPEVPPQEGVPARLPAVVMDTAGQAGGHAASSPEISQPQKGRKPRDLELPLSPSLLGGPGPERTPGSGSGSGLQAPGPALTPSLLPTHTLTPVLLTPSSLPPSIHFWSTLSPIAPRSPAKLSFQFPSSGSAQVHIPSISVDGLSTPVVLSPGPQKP
In short: as §1

GABPA = target: T3, GABPA (Homo sapiens, UniProt Q06546 1-454)
T3 sequence: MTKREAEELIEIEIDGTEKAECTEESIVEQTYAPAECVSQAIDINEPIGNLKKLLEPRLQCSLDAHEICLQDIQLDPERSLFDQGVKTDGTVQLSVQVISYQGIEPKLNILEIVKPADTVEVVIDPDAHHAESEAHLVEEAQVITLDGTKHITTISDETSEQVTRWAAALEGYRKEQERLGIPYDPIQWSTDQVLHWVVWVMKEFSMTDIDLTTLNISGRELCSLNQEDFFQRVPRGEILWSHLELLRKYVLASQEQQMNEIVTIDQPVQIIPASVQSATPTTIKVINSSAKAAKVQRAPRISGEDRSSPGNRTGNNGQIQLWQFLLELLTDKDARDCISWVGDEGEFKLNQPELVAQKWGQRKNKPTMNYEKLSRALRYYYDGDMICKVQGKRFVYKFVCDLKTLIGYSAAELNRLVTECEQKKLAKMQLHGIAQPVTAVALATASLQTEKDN
In short: as §1

ERG = target: T4, ERG (Homo sapiens, UniProt P11308 1-479)
T4 sequence: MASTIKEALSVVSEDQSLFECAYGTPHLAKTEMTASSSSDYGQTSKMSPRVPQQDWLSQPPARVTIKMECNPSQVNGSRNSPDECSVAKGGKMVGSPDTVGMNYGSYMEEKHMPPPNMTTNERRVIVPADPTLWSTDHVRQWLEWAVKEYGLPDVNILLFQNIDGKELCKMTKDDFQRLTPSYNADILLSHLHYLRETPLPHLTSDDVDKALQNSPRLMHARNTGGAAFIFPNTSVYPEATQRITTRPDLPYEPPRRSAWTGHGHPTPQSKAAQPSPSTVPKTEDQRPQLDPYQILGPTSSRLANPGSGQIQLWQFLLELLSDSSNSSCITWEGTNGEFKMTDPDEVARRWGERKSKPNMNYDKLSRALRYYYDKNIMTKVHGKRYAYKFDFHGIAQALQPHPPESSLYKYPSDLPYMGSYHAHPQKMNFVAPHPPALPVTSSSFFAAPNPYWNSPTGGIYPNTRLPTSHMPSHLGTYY
In short: as §1

ELF1 = ELF1 (Homo sapiens, UniProt P32519 1-619)
ELF1, sequence (P32519 whole entry): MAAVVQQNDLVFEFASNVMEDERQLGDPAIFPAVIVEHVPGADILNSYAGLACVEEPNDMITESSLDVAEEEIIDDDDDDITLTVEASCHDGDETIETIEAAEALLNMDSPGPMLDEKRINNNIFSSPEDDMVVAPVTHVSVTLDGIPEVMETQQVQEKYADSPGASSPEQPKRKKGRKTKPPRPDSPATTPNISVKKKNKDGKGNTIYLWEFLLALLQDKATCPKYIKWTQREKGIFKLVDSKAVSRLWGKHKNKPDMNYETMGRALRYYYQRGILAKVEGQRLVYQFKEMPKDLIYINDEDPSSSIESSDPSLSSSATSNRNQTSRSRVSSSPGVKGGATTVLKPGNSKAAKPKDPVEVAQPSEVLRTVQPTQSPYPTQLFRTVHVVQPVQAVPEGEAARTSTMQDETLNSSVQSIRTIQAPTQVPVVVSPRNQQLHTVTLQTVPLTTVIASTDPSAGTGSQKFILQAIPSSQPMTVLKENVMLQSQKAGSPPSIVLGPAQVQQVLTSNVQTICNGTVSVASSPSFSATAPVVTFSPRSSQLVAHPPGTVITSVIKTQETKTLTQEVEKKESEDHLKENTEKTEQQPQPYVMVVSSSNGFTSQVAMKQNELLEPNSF
In short: as §1

EHF = target: T5, EHF (Homo sapiens, UniProt Q9NZC4 1-300)
T5 sequence: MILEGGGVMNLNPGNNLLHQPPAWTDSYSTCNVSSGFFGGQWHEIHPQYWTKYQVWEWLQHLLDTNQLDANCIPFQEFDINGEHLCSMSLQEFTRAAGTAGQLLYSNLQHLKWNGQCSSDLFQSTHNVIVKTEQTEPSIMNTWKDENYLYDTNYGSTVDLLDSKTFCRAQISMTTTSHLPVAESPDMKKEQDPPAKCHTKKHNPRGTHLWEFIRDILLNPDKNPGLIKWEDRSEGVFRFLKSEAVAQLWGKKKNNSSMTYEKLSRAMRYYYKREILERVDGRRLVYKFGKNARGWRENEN
In short: as §1

SPI1 = SPI1 (Homo sapiens, UniProt P17947 1-270)
In short: as §1

SPIB = SPIB (Homo sapiens, UniProt Q01892 1-262)
SPIB, sequence (Q01892 whole entry): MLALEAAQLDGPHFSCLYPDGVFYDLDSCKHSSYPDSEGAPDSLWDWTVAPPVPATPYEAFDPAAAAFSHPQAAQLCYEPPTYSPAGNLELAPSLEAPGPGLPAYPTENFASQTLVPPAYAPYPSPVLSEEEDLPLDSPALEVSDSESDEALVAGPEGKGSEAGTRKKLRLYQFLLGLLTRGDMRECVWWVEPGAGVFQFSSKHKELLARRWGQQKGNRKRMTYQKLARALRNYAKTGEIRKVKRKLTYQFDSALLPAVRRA
In short: as §1

ELK3 = target: T6, ELK3 (Homo sapiens, UniProt P41970 1-407)
T6 sequence: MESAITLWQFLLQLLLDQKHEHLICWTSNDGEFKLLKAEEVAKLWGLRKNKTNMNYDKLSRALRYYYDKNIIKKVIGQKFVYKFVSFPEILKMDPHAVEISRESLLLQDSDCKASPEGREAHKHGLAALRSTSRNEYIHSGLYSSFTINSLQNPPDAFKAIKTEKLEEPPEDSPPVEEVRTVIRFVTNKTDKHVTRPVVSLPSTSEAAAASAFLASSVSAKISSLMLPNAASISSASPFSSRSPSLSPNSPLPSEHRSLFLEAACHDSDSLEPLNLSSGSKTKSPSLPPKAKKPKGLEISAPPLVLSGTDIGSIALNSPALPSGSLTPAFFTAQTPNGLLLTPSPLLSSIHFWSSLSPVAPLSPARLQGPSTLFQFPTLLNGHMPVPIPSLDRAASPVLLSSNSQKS
In short: as §1

AGGTCT was tested, and the binding signal (FLI1) was 1.31 fold enrichment (6-mer frequency, TF over GST control), the binding signal (ELK1) was 1.17 fold enrichment (6-mer frequency, TF over GST control) and the binding signal (GABPA) was 1.16 fold enrichment (6-mer frequency, TF over GST control). For the same sequence, the binding signal (ERG) was 1.15 fold enrichment (6-mer frequency, TF over GST control), the binding signal (ELF1) was 1.22 fold enrichment (6-mer frequency, TF over GST control) and the binding signal (EHF) was 1.19 fold enrichment (6-mer frequency, TF over GST control). For the same sequence, the binding signal (SPI1) was 1.11 fold enrichment (6-mer frequency, TF over GST control), the binding signal (SPIB) was 1.22 fold enrichment (6-mer frequency, TF over GST control) and the binding signal (ELK3) was 1.3 fold enrichment (6-mer frequency, TF over GST control).
For TAGTGG, the binding signal (FLI1) was 1.18 fold enrichment (6-mer frequency, TF over GST control), the binding signal (ELK1) was 1.19 fold enrichment (6-mer frequency, TF over GST control) and the binding signal (GABPA) was 1.25 fold enrichment (6-mer frequency, TF over GST control). The binding signal (ERG) was 1.07 fold enrichment (6-mer frequency, TF over GST control), the binding signal (ELF1) was 1.28 fold enrichment (6-mer frequency, TF over GST control) and the binding signal (EHF) was 1.32 fold enrichment (6-mer frequency, TF over GST control). For the same sequence, the binding signal (SPI1) was 1.19 fold enrichment (6-mer frequency, TF over GST control), the binding signal (SPIB) was 1.34 fold enrichment (6-mer frequency, TF over GST control) and the binding signal (ELK3) was 1.4 fold enrichment (6-mer frequency, TF over GST control).
In the case of TCCTAC, the binding signal (FLI1) is reported as 1.48 fold enrichment (6-mer frequency, TF over GST control), the binding signal (ELK1) is reported as 1.46 fold enrichment (6-mer frequency, TF over GST control) and the binding signal (GABPA) is reported as 1.43 fold enrichment (6-mer frequency, TF over GST control). The binding signal (ERG) was 1.42 fold enrichment (6-mer frequency, TF over GST control), the binding signal (ELF1) was 1.31 fold enrichment (6-mer frequency, TF over GST control) and the binding signal (EHF) was 1.45 fold enrichment (6-mer frequency, TF over GST control). The binding signal (SPI1) was 1.52 fold enrichment (6-mer frequency, TF over GST control), the binding signal (SPIB) was 1.65 fold enrichment (6-mer frequency, TF over GST control) and the binding signal (ELK3) was 1.56 fold enrichment (6-mer frequency, TF over GST control).
CTTCTC was tested, and the binding signal (FLI1) was 1.38 fold enrichment (6-mer frequency, TF over GST control), the binding signal (ELK1) was 1.39 fold enrichment (6-mer frequency, TF over GST control) and the binding signal (GABPA) was 1.39 fold enrichment (6-mer frequency, TF over GST control). The binding signal (ERG) was 1.3 fold enrichment (6-mer frequency, TF over GST control), the binding signal (ELF1) was 1.41 fold enrichment (6-mer frequency, TF over GST control) and the binding signal (EHF) was 1.37 fold enrichment (6-mer frequency, TF over GST control). The binding signal (SPI1) was 1.4 fold enrichment (6-mer frequency, TF over GST control), the binding signal (SPIB) was 1.34 fold enrichment (6-mer frequency, TF over GST control) and the binding signal (ELK3) was 1.39 fold enrichment (6-mer frequency, TF over GST control).
TTCCAC was tested, and the binding signal (FLI1) was 1.39 fold enrichment (6-mer frequency, TF over GST control), the binding signal (ELK1) was 1.28 fold enrichment (6-mer frequency, TF over GST control) and the binding signal (GABPA) was 1.38 fold enrichment (6-mer frequency, TF over GST control). For the same sequence, the binding signal (ERG) was 1.4 fold enrichment (6-mer frequency, TF over GST control), the binding signal (ELF1) was 1.45 fold enrichment (6-mer frequency, TF over GST control) and the binding signal (EHF) was 1.33 fold enrichment (6-mer frequency, TF over GST control). For the same sequence, the binding signal (SPI1) was 1.42 fold enrichment (6-mer frequency, TF over GST control), the binding signal (SPIB) was 1.35 fold enrichment (6-mer frequency, TF over GST control) and the binding signal (ELK3) was 1.5 fold enrichment (6-mer frequency, TF over GST control).
With CAATTT the binding signal (FLI1) was 1.26 fold enrichment (6-mer frequency, TF over GST control), the binding signal (ELK1) was 1.35 fold enrichment (6-mer frequency, TF over GST control) and the binding signal (GABPA) was 1.37 fold enrichment (6-mer frequency, TF over GST control). The binding signal (ERG) was 1.43 fold enrichment (6-mer frequency, TF over GST control), the binding signal (ELF1) was 1.29 fold enrichment (6-mer frequency, TF over GST control) and the binding signal (EHF) was 1.28 fold enrichment (6-mer frequency, TF over GST control). For the same sequence, the binding signal (SPI1) was 1.32 fold enrichment (6-mer frequency, TF over GST control), the binding signal (SPIB) was 1.43 fold enrichment (6-mer frequency, TF over GST control) and the binding signal (ELK3) was 1.12 fold enrichment (6-mer frequency, TF over GST control).
With AGCTAC the binding signal (FLI1) was 1.13 fold enrichment (6-mer frequency, TF over GST control), the binding signal (ELK1) was 1.11 fold enrichment (6-mer frequency, TF over GST control) and the binding signal (GABPA) was 1.16 fold enrichment (6-mer frequency, TF over GST control). The binding signal (ERG) was 1.13 fold enrichment (6-mer frequency, TF over GST control), the binding signal (ELF1) was 1.15 fold enrichment (6-mer frequency, TF over GST control) and the binding signal (EHF) was 1.22 fold enrichment (6-mer frequency, TF over GST control). The binding signal (SPI1) was 1.17 fold enrichment (6-mer frequency, TF over GST control), the binding signal (SPIB) was 1.19 fold enrichment (6-mer frequency, TF over GST control) and the binding signal (ELK3) was 1.18 fold enrichment (6-mer frequency, TF over GST control).
For AGCTCT, the binding signal (FLI1) was 1.19 fold enrichment (6-mer frequency, TF over GST control), the binding signal (ELK1) was 1.25 fold enrichment (6-mer frequency, TF over GST control) and the binding signal (GABPA) was 1.17 fold enrichment (6-mer frequency, TF over GST control). The binding signal (ERG) was 1.11 fold enrichment (6-mer frequency, TF over GST control), the binding signal (ELF1) was 1.23 fold enrichment (6-mer frequency, TF over GST control) and the binding signal (EHF) was 1.18 fold enrichment (6-mer frequency, TF over GST control). The binding signal (SPI1) was 1.04 fold enrichment (6-mer frequency, TF over GST control), the binding signal (SPIB) was 1.04 fold enrichment (6-mer frequency, TF over GST control) and the binding signal (ELK3) was 1.15 fold enrichment (6-mer frequency, TF over GST control).
